Experimental data published in PubChem BioAssay (EPA / NIEHS).
Activity calls are given as the source filed them. Rule for the calls: active = hit-call score of the fitted dose curve at least 0.9, where 1 is the maximum; inactive = score below 0.9.

Key:
[1] = ATG_NFI_CIS: Attagene CIS-FACTORIAL HepG2 Assay for human Nuclear Factor I (NFI) (AID 2282989); details: HepG2 cis-regulatory reporter, NFI response element transcription; actives raise or lower the signal
Outline: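 HepG2, transient MRTU, 24 h exposure; RNA→cDNA→PCR→FAM label→HpaI→CE fluorescence. Bidirectional fit, DMSO = baseline.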

[2] = biological target: Myc proto-oncogene protein (Homo sapiens) (UniProt P01106); experiment: ATG_Myc_CIS: Attagene CIS-FACTORIAL HepG2 Assay for human Myelocytomatosis (Myc) Proto-Oncogene Transcription Factor (AID 2282990); details: HepG2, Attagene cis-reporter transcription factor activity; actives raise or lower the signal
Outline: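 HepG2 cells transiently transfected with multiple cis-promoter-driven reporter transcription units, so endogenous TF activity is read. After 24 h compound exposure, reporter mRNA was quantified by RT-PCR, 6-FAM labelling, HpaI digestion and capillary electrophoresis; bidirectional fit versus DMSO.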

[3] = ATG_NF_kB_CIS: Attagene CIS-FACTORIAL HepG2 Assay for human Nuclear Factor Kappa B (NF-kB) (AID 2282991); details: HepG2 Attagene cis-factorial NF-kB reporter mRNA; actives raise or lower the signal
Outline: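 Measures mRNA induction of an NF-kB-responsive cis-element reporter in HepG2 cells transfected with multiple reporter units, sampled 24 h post-dosing; quantified by fluorescence after RT-PCR and capillary electrophoresis, fitted for activation or inhibition against DMSO.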

[4] = ATG_NRF2_ARE_CIS: Attagene CIS-FACTORIAL HepG2 Assay for human Nuclear Factor Erythroid 2 Related Factor 2 (NFR2) response to Antioxidant Response Elements (ARE) (AID 2282992); details: HepG2 Attagene ARE/NRF2 reporter, transcription factor activity; actives raise or lower the signal;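 for AC50: reporter mRNA level measured by RT-PCR and capillary electrophoresis fluorescence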
Outline: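 Using transiently transfected HepG2 cells exposed for 24 h, reporter mRNA levels were determined by RT-PCR with fluorescent primer extension and capillary electrophoresis, analysed for gain or loss of signal against DMSO.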

[5] = ATG_Oct_MLP_CIS: Attagene CIS-FACTORIAL HepG2 Assay for human Octamer-Binding Transcription Factor (Oct) (AID 2282993); details: HepG2 Attagene cis-factorial Oct reporter, mRNA; actives raise or lower the signal
Outline: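 Multiplexed cis-reporter assay in human liver HepG2 cells, 24 h incubation. Reporter RNA amplified and labelled, then resolved by capillary electrophoresis; DMSO serves as negative control and baseline.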

[6] = biological target: Cellular tumor antigen p53 (Homo sapiens) (UniProt P04637); experiment: ATG_p53_CIS: Attagene CIS-FACTORIAL HepG2 Assay for human p53 Transcription Factor (AID 2282994); details: HepG2 p53 cis-element reporter, Attagene mRNA; actives raise or lower the signal
Outline: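 In HepG2 cells, reporter transcription units under cis-regulatory promoters were transiently introduced. Following 24 h treatment, RNA was processed to labelled, digested cDNA fragments read by capillary electrophoresis; fitting was bidirectional versus DMSO.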

[7] = BSK_3C_uPAR: BioMAP Diversity Plus: 3C Assay for Urokinase-type plasminogen activator receptor (uPAR) Biomarker Activity (AID 2282998); details: BioMAP 3C HUVEC, uPAR biomarker ELISA; actives raise or lower the signal
Outline: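 Dose primary human umbilical vein endothelial cells, incubate 24 h, measure cell-surface uPAR by ELISA, then fit the signal in both directions against the DMSO negative control.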

[8] = BSK_3C_VCAM1: BioMAP Diversity Plus: 3C Assay for Vascular cell adhesion molecule 1 (VCAM1) Biomarker Activity (AID 2282999); details: BioMAP 3C HUVEC, VCAM1 ELISA, cytokine-stimulated; actives raise or lower the signal
Outline: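 Vascular primary endothelium (human umbilical vein) was exposed to chemicals and assayed 24 h later. VCAM-1 levels came from ELISA, with DMSO serving as baseline for bidirectional fitting.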

[9] = BSK_4H_Eotaxin3: BioMAP Diversity Plus: 4H Assay for Eotaxin 3 Biomarker Activity (AID 2283000); details: primary human endothelial cells (HUVEC); actives raise or lower the signal
Outline: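 Human umbilical vein endothelial cells (BSK_4H system) dosed with test chemical; Eotaxin-3 (CCL26) measured by ELISA 24 h after dosing. Bidirectional curve fitting relative to DMSO negative control as baseline.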

[10] = BSK_3C_TissueFactor: BioMAP Diversity Plus: 3C Assay for Tissue Factor Biomarker Activity (AID 2282997); details: BioMAP 3C HUVEC, tissue factor biomarker readout; actives raise or lower the signal
Outline: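 Tissue factor on primary human umbilical vein endothelium was read by ELISA 24 h after dosing, gain or loss relative to DMSO. Cytotoxicity ran alongside via SRB (0.1%, TCA-fixed, 560 nm).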

Measured: AC50

Myc proto-oncogene protein (Homo sapiens), sequence (P01106 whole entry, looked up): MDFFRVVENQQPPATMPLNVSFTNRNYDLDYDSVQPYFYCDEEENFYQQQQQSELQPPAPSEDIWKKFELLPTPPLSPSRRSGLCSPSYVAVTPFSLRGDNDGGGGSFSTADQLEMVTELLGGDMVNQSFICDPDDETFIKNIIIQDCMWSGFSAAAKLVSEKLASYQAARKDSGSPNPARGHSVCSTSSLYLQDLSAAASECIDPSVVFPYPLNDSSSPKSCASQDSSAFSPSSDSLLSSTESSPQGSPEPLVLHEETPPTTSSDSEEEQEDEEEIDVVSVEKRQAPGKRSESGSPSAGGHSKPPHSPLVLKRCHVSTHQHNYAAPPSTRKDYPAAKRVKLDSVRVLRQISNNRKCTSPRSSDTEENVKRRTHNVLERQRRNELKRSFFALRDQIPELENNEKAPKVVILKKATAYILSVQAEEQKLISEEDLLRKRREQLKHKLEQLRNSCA
Cellular tumor antigen p53 (Homo sapiens), sequence (P04637 whole entry, looked up, the tested form may be a part): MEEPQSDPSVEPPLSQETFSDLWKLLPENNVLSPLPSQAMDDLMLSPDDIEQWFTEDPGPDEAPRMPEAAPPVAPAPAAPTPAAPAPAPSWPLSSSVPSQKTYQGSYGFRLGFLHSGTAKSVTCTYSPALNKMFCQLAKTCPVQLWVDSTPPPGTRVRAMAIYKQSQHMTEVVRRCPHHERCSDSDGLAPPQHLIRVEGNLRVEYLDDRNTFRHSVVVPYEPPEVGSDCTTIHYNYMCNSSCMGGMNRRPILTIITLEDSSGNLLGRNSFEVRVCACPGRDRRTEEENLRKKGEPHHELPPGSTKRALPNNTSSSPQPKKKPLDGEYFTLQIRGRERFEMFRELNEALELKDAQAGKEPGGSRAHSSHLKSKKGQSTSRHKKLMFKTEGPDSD

O=c1n(Cl)c(=O)n(Cl)c(=O)n1Cl
not listed: [10]
inactive: all other assays above

Clc1cccc(C(Cl)(Cl)Cl)n1
not listed: [3] | [9]
inactive: all other assays above

CC(C)C1(C)N=C(c2ncccc2C(=O)O)NC1=O (stereo not given)
not listed: [3] | [9]
inactive: all other assays above

Clc1nc(Cl)nc(Nc2ccccc2Cl)n1
active: [4] 29.4 µM
not listed: [10]
inactive: all other assays above

Cc1ccc(N=CN(C)C=Nc2ccc(C)cc2C)c(C)c1
active: [7] 37.6 µM | [8] 16.4 µM | [9] 38.6 µM
not listed: [3] | [10]
inactive: all other assays above

CC(C)Nc1nc(Cl)nc(NC(C)C)n1
not listed: [3] | [9] | [10]
inactive: all other assays above

CSC(=O)c1c(C(F)F)nc(C(F)(F)F)c(C(=O)SC)c1CC(C)C
active: [7] 32.6 µM
not listed: [3] | [9] | [10]
inactive: all other assays above

CNC(=O)Oc1cccc2ccccc12
active: [1] 74.5 µM | [4] 15.6 µM | [5] 50 µM
not listed: [9] | [10]
inactive: all other assays above

COc1cc(OC)nc(NC(=O)NS(=O)(=O)c2ncccc2OCC(F)(F)F)n1
not listed: [10]
inactive: all other assays above

COCc1cnc(C2=NC(C)(C(C)C)C(=O)N2)c(C(=O)O)c1 (stereo not given)
not listed: [3] | [6]
inactive: all other assays above

CCCCC(C#N)(Cn1cncn1)c1ccc(Cl)cc1 (stereo not given)
not listed: [3] | [9]
inactive: all other assays above

COC(=O)c1c(C(F)F)nc(C(F)(F)F)c(C2=NCCS2)c1CC(C)C
active: [4] 2.14 µM | [5] 9.92 µM | [7] 33.4 µM | [9] 6.71 µM
not listed: [10]
inactive: all other assays above

Cc1cnc(C2=NC(C)(C(C)C)C(=O)N2)c(C(=O)O)c1 (stereo not given)
active: [4] 13 µM
not listed: [3] | [9]
inactive: all other assays above

COP(=S)(OC)Oc1ccc([N+](=O)[O-])c(C)c1
active: [4] 19.1 µM | [5] 50 µM | [7] 15.6 µM
not listed: [3] | [10]
inactive: all other assays above

CC1(C)CCC(=Cc2ccc(Cl)cc2)C1(O)Cn1cncn1 (stereo not given)
active: [4] 3.91 µM | [5] 13.3 µM
not listed: [3]
inactive: all other assays above

CN/C(=N\[N+](=O)[O-])NCc1cnc(Cl)s1
not listed: [3] | [9]
inactive: all other assays above

COC(=O)N(C(=O)N1CO[C@@]2(C(=O)OC)Cc3cc(Cl)ccc3C2=N1)c1ccc(OC(F)(F)F)cc1
inactive: [1] | [2] | [6] | [7] | [8]
active: [4] 4.35 µM | [5] 1.71 µM

N#CN=C1SCCN1Cc1ccc(Cl)nc1
active: [4] 50 µM
not listed: [10]
inactive: all other assays above

CO/N=C(/C1=NOCCO1)c1ccccc1Oc1ncnc(Oc2ccccc2Cl)c1F
active: [4] 0.946 µM | [5] 0.833 µM | [7] 5.95 µM | [9] 27.8 µM
not listed: [10]
inactive: all other assays above

COc1cc(Cl)c(OC)cc1Cl
not listed: [10]
inactive: all other assays above

CCNC(=O)NC(=O)C(C#N)=NOC
inactive: [1] | [2] | [4] | [5] | [7] | [8]

CCOc1cc(C(C)(C)C)ccc1C1COC(c2c(F)cccc2F)=N1 (stereo not given)
active: [4] 1.62 µM | [5] 0.581 µM | [7] 29.7 µM | [8] 28 µM
inactive: [1] | [2] | [3]

Cc1c(COC(=O)[C@@H]2[C@H](/C=C(\Cl)C(F)(F)F)C2(C)C)cccc1-c1ccccc1
not listed: [10]
inactive: all other assays above

COCC(=O)N(c1c(C)cccc1C)C(C)C(=O)OC (stereo not given)
active: [4] 50 µM
not listed: [3] | [10]
inactive: all other assays above

CC(C)=CC1C(C(=O)OCc2coc(Cc3ccccc3)c2)C1(C)C (stereo not given)
active: [4] 13.8 µM | [5] 6.38 µM | [7] 12 µM
inactive: [1] | [2] | [3] | [8]

CC1(C)C(C(=O)OC(C#N)c2cccc(Oc3ccccc3)c2)C1(C)C (stereo not given)
active: [4] 0.913 µM
not listed: [10]
inactive: all other assays above

CC1(C)C(C=C(Cl)Cl)C1C(=O)OC(C#N)c1cccc(Oc2ccccc2)c1 (stereo not given)
active: [4] 0.723 µM | [7] 13.9 µM
not listed: [10]
inactive: all other assays above
